In PubChem BioAssay AID485341 (National Center for Advancing Translational Sciences (NCATS), 2010):
The campaign covered roughly 330,000 compounds. About 1,700 (0.52%) were called active. This is one part of a sample in which actives are shown more often than they occur. Unmarked numbers belong to inactive results. The call rests on the fitted dose curve; in most records, active means well fitted inhibition curve with a large enough effect; inconclusive means small, poorly fitted or top-dose-only effect; inactive means no such curve, though single readings can be large or run the other way.

Biological target: Beta-lactamase (Escherichia coli (strain K12)) (UniProt P00811)
Assay: qHTS Inhibitors of AmpC Beta-Lactamase (assay without detergent); further: nearly all actives have a fitted effect of over 20% in size;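 on activity change, negative = inhibition: plate controls were no compound for no effect and no enzyme for full effect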
Settings: AmpC nitrocefin hydrolysis, absorbance 480 nm, 0.0001% Triton; series mostly up to 57.1 µM; activity change, negative = inhibition: at the top concentration
Procedure, shortened: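 AmpC (5.3 nM in the dispensed reagent) in 20 mM phosphate pH 7.0 with 0.01% (detergent screen) or 0.0001% Triton X-100 was preincubated with compounds for 15 min at room temperature. Nitrocefin was then added from an 800 uM solution, and hydrolysis was followed at 480 nm.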
Potency means the concentration at half of the fitted maximal effect.

Chain of Beta-lactamase (Escherichia coli (strain K12)) (P00811 whole entry, looked up): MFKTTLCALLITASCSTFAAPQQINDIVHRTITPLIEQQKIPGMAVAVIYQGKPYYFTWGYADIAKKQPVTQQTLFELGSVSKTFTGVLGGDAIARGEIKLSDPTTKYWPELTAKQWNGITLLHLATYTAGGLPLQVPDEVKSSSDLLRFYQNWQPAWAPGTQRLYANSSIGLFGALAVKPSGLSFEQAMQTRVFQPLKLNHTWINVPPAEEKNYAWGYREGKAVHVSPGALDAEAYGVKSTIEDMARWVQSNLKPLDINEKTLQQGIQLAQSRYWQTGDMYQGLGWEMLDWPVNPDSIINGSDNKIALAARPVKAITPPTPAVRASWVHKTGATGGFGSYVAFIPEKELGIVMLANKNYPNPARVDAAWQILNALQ

Going from `O=C(NC1CC1)C1=C[C@H](c2c[nH]c3ccccc23)C[C@H](OCc2ccc(CO)cc2)O1` to `O=C(Cn1nc(Cc2cccnc2)c2ccccc2c1=O)NCC1COc2ccccc2O1` (centres undefined), the “activity change, negative = inhibition” value falls from 67.4% to 9.49%.

Going from `CCNC(=O)NC(=O)C(C)OC(=O)C1CCN(S(=O)(=O)c2ccccc2F)CC1` (centres undefined) to `COc1cccc(CNC(=O)C2CCN(S(=O)(=O)c3cccc4cccnc34)CC2)c1`, the “activity change, negative = inhibition” value rises from -3.92% to -3.22%.

First: CCOC1CS(=O)(=O)CC1OCC (centres undefined)
Second: CCOc1ccc(CN2CCNC(=O)C2CC(=O)NCCCC2CCCC2)cc1 (centres undefined)
The “activity change, negative = inhibition” value of the first is lower: -17.7% for the first, 150% for the second.

Compared with `c1csc(-c2nnc(COc3ccc4c(c3)OCO4)o2)c1`, `Cc1cc(-c2nnc(CCC(=O)NC(c3ccccc3)c3ccccc3)o2)no1` is higher in “activity change, negative = inhibition” value: -26.4% for the first, 13.8% for the second.

First: C=CS(=O)c1sc(Cl)c(N2CCOCC2)c1[N+](=O)[O-] (centres undefined)
Second: O=C(c1cc2cc(Br)cc(Br)c2oc1=O)N1CCOCC1
The “activity change, negative = inhibition” value of the first is lower: -20.3% for the first, -18.2% for the second.

Going from `Cc1cc(Nc2cccc(F)c2)n2ncnc2n1` to `Cc1cc(=O)oc(C)c1C(=O)Nc1cnc2ccccc2c1`, the “activity change, negative = inhibition” value falls from -4.37% to -8.5%.

Compared with `O=S(=O)(NCc1ccco1)c1cnc(Cl)c(Cl)c1`, `Cc1c(Cl)cnc(NC(=O)COC(=O)c2ccc(S(=O)(=O)NCc3ccco3)cc2)c1Cl` is lower in “activity change, negative = inhibition” value: -20.1% for the first, -40.8% for the second.

Going from `O=C(c1cccnc1)N(c1cc2sc(=O)oc2c2ccccc12)S(=O)(=O)c1ccccc1` to `CCN(CC(=O)Nc1ccc(Cl)c(S(=O)(=O)N(C)C)c1)Cc1nc2ccccc2c(=O)[nH]1`, the “activity change, negative = inhibition” value rises from -28.4% to -6.1%.

First: Cc1ccccc1SCC(=O)OCC(=O)N1CC(=O)Nc2ccccc21
Second: Cc1nn(CC(=O)NCC2CCCO2)c(=O)c2cc3ccccc3n12 (centres undefined)
The “activity change, negative = inhibition” value of the first is lower: -16.8% for the first, -8.11% for the second.

Compared with `O=C1CSC(=S)N1/N=C/c1ccc(O)c([N+](=O)[O-])c1`, `Cc1ccc(N=Cc2c(O)cc(C)oc2=O)c(C)c1` is higher in “activity change, negative = inhibition” value: -44.4% for the first, -18.8% for the second.

Compared with `COc1ccc(NC(=O)c2ccc(C#CC(C)(C)O)cc2)cc1`, `COc1ccc(NC(=O)CSc2nc(C)cs2)cc1` is lower in “activity change, negative = inhibition” value: 4.78% for the first, -12.6% for the second.

Compared with `CNC[C@H]1Oc2c(NC(=O)C3CCCCC3)cccc2C(=O)N([C@H](C)CO)C[C@@H]1C`, `Nn1c(SCC(=O)NC(=O)NC2CCCC2)nnc1-c1ccccc1F` is lower in “activity change, negative = inhibition” value: -6.12% for the first, -17.2% for the second.

Compared with `Cn1cccc1Cc1nnc(SCC(=O)NCc2ccc3c(c2)OCO3)n1CCc1ccccc1`, `O=C(CSc1nnc2scc(-c3ccc(F)cc3)n12)NCc1ccco1` is lower in “activity change, negative = inhibition” value: 66.4% for the first, -21.6% for the second.

Going from `COc1ccccc1C(=O)Nc1ccc(C)c(S(=O)(=O)N2CCCCC2)c1` to `CCc1ccc(CN(C)C(C)C(=O)Nc2ccc(S(=O)(=O)N3CCCC3)cc2)cc1` (centres undefined), the “activity change, negative = inhibition” value rises from -3.57% to 3.82%.

Going from `COc1cccc2c1OCC1COc3c(c(=O)n(C)c(=O)n3C)C21` (centres undefined) to `COc1ccccc1N(CC(=O)Nc1ccc(C(F)(F)F)cc1)S(C)(=O)=O`, the “activity change, negative = inhibition” value rises from -17.4% to 41.8%.

Going from `C=CCNCCCCOc1ccccc1` to `CC(=O)C1C(c2cccc(Oc3ccccc3)c2)NC(=O)NC1(O)C(F)(F)F` (centres undefined), the “activity change, negative = inhibition” value rises from 0.575% to 6.25%.

First: O=C(O)C1CCCN(S(=O)(=O)c2cccc3cccnc23)C1 (centres undefined)
Second: O=C(CSC(=S)N1CCOCC1)c1ccccc1
The “activity change, negative = inhibition” value of the first is higher: -14.6% for the first, -17% for the second.

Compared with `CCOC(=O)C1C(c2ccc(O)cc2)NC(=O)NC1(O)C(F)(F)F` (centres undefined), `CCOC(=O)/C(=N\Nc1cc(Cl)ccc1Cl)N1CCN(C)CC1` is higher in “activity change, negative = inhibition” value: 1.51% for the first, 142% for the second.

Compared with `COC(=O)[C@@H]1CC(O)CN1C(=O)C12CC3CC(CC(C3)C1)C2` (some centres undefined), `COCCNC(=O)Cn1cc2c(n1)CCCCC2` is higher in “activity change, negative = inhibition” value: -9.8% for the first, 0.855% for the second.

Going from `CC(=O)Nc1ccc(S(=O)(=O)Nc2ccc(-c3ccc4nnc(C)n4n3)cc2)cc1` to `Cc1ccc(NS(=O)(=O)c2ccc(C(C)(C)C)cc2)cn1`, the “activity change, negative = inhibition” value falls from 17.8% to -22.9%.

First: Cn1c(-c2ccc(F)cc2)cnc1SCC(=O)NCc1ccco1
Second: O=C(Cn1cc2c(n1)CCCCC2)NCCN1CCOCC1
The “activity change, negative = inhibition” value of the first is higher: 3.42% for the first, -5.23% for the second.

With `C/C(=N\Nc1ncc(Cl)cc1Cl)c1ccc(S(=O)(=O)NCc2ccco2)cc1` the Potency was 31.6 µM (active).
For `Cc1cc(C(=O)N/N=C/c2ccc(O)c([N+](=O)[O-])c2)c(C)n1-c1ccc(F)cc1`, the Potency was 17.8 µM (active).
For `COc1ccc(NC(=O)c2sccc2SCC#N)cc1`, the Potency was 4.47 µM (active).
`Cc1cc(O)c(C(=O)/C=C/c2c(F)c(F)c(F)c(F)c2F)c(=O)o1` was tested, and the Potency was 11.2 µM (active).
With `COc1ccccc1CNC(=O)C1CCCN(S(=O)(=O)c2cccc3cccnc23)C1` (centres undefined) the Potency was 22.4 µM (active).
For `CC(=O)C1C(c2ccc(Cl)cc2)NC(=O)NC1(O)C(F)(F)F` (centres undefined), the Potency was 44.7 µM (active).
`CC(=O)Nc1ccc(S(=O)(=O)Nc2nc(-c3ccc(C(C)(C)C)cc3)cs2)cc1` was tested, and the Potency was 35.5 µM (active).
With `Cc1ccc(-c2csc3nnc(SCC(=O)NCc4ccco4)n23)cc1` the Potency was 0.316 µM (active).
For `O=C(Cn1nc(Cc2cccnc2)c2ccccc2c1=O)NCC1CCCO1` (centres undefined), the Potency was 0.501 µM (active).
With `CCOC(=O)N1CCC(NC(=O)Cn2cc3c(n2)CCCCC3)CC1` the Potency was 35.5 µM (active).
With `O=C(CSC(=S)N1CCOCC1)c1cc(Br)cc(Br)c1O` the Potency was 20 µM (active).

In the case of `Cc1cc(C(=O)COC(=O)C2CC2)c(C)n1-c1ccc(F)cc1`, the activity change, negative = inhibition was -17.5% [at 11.4 µM].
